Data reported in ChEMBL document CHEMBL1961873, “Compounds: GSK PKIS; Assays: Nanosyn kinase panel” (2012).

Columns and labels:
[1] = biological target: Mitogen-activated protein kinase kinase kinase kinase 4 (Homo sapiens) (UniProt O95819); settings: at 1 µM;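 note: reported figure is an averaged inhibition value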
[2] = biological target: Dual specificity mitogen-activated protein kinase kinase 1 (Homo sapiens) (UniProt Q02750); settings: at 0.1 µM
[3] = biological target: Dual specificity mitogen-activated protein kinase kinase 1 (Homo sapiens) (UniProt Q02750); settings: at 1 µM
[4] = biological target: Misshapen-like kinase 1 (Homo sapiens) (UniProt Q8N4C8); settings: at 0.1 µM
Misshapen-like kinase 1 (Homo sapiens), sequence (Q8N4C8 whole entry, looked up): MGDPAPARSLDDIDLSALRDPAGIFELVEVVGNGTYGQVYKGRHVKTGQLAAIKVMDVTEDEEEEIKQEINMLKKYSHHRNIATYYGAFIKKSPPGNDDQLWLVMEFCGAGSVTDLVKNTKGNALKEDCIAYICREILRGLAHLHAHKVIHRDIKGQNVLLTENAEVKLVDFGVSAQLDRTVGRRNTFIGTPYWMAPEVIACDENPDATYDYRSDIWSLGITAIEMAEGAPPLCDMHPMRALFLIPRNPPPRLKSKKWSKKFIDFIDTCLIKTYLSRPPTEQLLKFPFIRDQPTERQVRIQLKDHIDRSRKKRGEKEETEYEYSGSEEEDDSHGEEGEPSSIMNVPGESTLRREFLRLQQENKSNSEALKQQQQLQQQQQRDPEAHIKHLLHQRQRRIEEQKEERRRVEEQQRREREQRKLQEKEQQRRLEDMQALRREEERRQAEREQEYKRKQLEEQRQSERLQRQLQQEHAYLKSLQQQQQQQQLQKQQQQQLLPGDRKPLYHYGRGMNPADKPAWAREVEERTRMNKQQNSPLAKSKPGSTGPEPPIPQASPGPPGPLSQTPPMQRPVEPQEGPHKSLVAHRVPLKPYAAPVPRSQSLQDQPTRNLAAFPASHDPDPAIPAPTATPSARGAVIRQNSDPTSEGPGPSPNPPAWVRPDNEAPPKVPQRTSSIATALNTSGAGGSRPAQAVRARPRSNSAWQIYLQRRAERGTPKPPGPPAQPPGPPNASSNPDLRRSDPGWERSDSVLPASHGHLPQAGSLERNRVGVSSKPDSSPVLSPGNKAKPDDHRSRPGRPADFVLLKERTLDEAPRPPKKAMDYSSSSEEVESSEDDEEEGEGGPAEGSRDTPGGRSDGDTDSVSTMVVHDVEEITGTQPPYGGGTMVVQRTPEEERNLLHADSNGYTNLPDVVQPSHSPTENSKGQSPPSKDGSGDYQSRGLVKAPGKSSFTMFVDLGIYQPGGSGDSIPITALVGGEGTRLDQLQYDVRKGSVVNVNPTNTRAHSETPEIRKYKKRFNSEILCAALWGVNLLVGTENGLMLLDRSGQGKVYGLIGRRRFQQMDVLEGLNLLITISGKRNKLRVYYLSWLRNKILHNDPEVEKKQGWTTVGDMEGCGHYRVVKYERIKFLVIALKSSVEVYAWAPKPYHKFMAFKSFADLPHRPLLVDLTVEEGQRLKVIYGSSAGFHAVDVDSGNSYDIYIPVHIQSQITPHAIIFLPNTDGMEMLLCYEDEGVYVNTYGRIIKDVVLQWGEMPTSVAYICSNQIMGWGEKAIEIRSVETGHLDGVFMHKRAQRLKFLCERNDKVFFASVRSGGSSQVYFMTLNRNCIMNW

[5] = biological target: Misshapen-like kinase 1 (Homo sapiens) (UniProt Q8N4C8); settings: at 1 µM
[6] = biological target: T1, Serine/threonine-protein kinase 4 (Homo sapiens) (UniProt Q13043); settings: at 0.1 µM
T1 sequence (whole entry): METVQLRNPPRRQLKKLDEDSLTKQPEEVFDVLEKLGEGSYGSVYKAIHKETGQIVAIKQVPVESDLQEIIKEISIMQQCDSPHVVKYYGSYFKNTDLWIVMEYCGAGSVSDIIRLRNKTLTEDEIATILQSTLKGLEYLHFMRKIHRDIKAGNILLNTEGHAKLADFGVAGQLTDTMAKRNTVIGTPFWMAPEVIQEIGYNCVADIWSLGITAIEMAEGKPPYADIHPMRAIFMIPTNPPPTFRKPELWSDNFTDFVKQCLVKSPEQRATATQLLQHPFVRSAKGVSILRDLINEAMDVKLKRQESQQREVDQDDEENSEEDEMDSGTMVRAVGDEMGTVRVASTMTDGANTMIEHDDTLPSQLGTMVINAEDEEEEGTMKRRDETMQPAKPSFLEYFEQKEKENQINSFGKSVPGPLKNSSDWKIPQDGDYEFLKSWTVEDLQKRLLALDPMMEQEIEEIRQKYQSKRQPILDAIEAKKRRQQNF

[7] = biological target: T1, Serine/threonine-protein kinase 4 (Homo sapiens); settings: at 1 µM
[8] = biological target: T2, Serine/threonine-protein kinase 3 (Homo sapiens) (UniProt Q13188); settings: at 0.1 µM
T2 sequence (whole entry): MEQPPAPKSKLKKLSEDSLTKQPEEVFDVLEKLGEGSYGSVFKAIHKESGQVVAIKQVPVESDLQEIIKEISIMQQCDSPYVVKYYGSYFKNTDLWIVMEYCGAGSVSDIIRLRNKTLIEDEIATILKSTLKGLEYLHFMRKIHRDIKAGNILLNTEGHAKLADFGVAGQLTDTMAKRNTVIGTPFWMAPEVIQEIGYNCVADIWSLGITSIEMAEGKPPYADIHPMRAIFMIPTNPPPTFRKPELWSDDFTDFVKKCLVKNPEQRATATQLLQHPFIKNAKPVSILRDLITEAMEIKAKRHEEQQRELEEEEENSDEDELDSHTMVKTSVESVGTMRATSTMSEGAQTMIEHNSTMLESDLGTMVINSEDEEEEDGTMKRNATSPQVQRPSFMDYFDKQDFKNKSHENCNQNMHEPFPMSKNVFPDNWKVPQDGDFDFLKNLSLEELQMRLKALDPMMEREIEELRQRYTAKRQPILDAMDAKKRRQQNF

[9] = biological target: T2, Serine/threonine-protein kinase 3 (Homo sapiens); settings: at 1 µM
[10] = biological target: Serine/threonine-protein kinase 26 (Homo sapiens) (UniProt Q9P289); settings: at 0.1 µM
[11] = biological target: Serine/threonine-protein kinase 26 (Homo sapiens) (UniProt Q9P289); settings: at 1 µM
[12] = biological target: Serine/threonine-protein kinase PAK 1 (Homo sapiens) (UniProt Q13153); settings: at 0.1 µM
Serine/threonine-protein kinase PAK 1 (Homo sapiens), sequence (Q13153 whole entry): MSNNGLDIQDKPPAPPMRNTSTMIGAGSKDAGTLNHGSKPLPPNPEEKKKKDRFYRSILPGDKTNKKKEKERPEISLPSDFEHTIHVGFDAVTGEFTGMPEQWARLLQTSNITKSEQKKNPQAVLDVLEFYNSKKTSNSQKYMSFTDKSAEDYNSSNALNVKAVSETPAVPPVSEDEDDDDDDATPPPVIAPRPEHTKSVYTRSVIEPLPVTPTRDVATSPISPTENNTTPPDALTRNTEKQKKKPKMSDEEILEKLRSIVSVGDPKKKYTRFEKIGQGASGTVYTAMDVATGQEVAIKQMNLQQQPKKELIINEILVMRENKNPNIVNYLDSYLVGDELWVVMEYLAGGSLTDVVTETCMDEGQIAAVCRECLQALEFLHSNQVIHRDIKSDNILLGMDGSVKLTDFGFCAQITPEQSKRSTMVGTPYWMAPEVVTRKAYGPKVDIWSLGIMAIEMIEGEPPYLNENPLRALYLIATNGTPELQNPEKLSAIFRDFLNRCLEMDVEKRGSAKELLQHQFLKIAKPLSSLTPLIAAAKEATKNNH

[13] = biological target: Serine/threonine-protein kinase PAK 1 (Homo sapiens) (UniProt Q13153); settings: at 1 µM
[14] = biological target: Serine/threonine-protein kinase PAK 2 (Homo sapiens) (UniProt Q13177); settings: at 0.1 µM
Serine/threonine-protein kinase PAK 2 (Homo sapiens), sequence (Q13177 whole entry): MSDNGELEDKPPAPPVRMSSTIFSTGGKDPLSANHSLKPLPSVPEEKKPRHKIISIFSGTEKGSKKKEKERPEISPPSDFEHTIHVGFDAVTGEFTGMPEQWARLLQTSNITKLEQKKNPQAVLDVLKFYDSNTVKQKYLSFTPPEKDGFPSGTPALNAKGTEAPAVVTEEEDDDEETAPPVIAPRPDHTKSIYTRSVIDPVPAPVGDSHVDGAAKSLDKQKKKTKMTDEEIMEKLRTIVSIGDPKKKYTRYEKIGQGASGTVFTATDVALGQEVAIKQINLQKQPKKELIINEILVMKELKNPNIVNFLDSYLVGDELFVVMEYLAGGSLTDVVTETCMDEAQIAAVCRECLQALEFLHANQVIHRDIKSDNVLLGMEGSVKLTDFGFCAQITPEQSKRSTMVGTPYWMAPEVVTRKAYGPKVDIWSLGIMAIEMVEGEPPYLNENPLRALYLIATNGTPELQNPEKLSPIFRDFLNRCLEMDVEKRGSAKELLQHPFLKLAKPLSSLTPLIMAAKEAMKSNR

[15] = biological target: Serine/threonine-protein kinase PAK 2 (Homo sapiens) (UniProt Q13177); settings: at 1 µM
[16] = biological target: Serine/threonine-protein kinase PAK 3 (Homo sapiens) (UniProt O75914); settings: at 0.1 µM
[17] = biological target: Serine/threonine-protein kinase PAK 3 (Homo sapiens) (UniProt O75914); settings: at 1 µM
[18] = biological target: Serine/threonine-protein kinase PAK 5 (Homo sapiens) (UniProt Q9P286); settings: at 0.1 µM
Serine/threonine-protein kinase PAK 5 (Homo sapiens), sequence (Q9P286 whole entry, looked up): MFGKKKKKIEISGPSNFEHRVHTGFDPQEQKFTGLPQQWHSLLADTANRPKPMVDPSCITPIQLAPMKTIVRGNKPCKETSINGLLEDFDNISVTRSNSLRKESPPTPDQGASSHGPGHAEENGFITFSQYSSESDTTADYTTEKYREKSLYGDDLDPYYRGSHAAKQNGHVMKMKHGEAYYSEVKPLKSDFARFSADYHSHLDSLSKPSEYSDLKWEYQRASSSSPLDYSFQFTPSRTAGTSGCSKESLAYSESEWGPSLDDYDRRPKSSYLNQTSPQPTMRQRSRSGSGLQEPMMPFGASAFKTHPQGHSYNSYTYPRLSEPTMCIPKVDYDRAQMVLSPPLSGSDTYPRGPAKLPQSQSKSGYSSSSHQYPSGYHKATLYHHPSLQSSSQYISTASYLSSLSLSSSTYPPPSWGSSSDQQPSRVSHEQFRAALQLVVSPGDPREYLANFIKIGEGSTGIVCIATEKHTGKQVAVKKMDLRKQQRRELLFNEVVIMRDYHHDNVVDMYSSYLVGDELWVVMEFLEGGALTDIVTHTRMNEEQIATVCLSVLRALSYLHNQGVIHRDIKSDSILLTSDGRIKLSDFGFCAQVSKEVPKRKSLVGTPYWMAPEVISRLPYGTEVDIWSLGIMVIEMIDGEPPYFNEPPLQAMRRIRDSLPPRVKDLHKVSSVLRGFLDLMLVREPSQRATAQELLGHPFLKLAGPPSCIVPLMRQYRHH

[19] = biological target: Serine/threonine-protein kinase PAK 5 (Homo sapiens) (UniProt Q9P286); settings: at 1 µM
[20] = biological target: Serine/threonine-protein kinase PAK 6 (Homo sapiens) (UniProt Q9NQU5); settings: at 0.1 µM;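 note: mean PAK6 inhibition reported from the GSK PKIS screen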
Serine/threonine-protein kinase PAK 6 (Homo sapiens), sequence (Q9NQU5 whole entry, looked up): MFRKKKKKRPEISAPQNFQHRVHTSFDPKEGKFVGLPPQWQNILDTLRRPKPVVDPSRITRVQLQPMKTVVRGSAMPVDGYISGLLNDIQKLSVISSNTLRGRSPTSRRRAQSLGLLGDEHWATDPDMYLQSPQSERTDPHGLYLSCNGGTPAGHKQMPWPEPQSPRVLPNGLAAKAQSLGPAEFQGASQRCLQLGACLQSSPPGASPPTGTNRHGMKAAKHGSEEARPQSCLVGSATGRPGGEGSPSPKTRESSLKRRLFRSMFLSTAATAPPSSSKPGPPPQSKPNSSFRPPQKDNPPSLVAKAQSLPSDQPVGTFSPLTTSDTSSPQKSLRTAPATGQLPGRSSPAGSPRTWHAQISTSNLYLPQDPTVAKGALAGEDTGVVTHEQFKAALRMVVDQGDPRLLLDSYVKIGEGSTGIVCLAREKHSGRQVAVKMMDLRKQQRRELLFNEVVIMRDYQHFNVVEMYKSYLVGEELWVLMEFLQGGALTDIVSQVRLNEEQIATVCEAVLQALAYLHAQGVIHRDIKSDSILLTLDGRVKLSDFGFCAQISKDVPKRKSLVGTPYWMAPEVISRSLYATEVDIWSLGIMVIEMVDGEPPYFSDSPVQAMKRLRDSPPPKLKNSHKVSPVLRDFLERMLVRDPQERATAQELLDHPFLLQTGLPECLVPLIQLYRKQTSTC

Mitogen-activated protein kinase kinase kinase kinase 4 (Homo sapiens), sequence (O95819 2-1239 limits assumed): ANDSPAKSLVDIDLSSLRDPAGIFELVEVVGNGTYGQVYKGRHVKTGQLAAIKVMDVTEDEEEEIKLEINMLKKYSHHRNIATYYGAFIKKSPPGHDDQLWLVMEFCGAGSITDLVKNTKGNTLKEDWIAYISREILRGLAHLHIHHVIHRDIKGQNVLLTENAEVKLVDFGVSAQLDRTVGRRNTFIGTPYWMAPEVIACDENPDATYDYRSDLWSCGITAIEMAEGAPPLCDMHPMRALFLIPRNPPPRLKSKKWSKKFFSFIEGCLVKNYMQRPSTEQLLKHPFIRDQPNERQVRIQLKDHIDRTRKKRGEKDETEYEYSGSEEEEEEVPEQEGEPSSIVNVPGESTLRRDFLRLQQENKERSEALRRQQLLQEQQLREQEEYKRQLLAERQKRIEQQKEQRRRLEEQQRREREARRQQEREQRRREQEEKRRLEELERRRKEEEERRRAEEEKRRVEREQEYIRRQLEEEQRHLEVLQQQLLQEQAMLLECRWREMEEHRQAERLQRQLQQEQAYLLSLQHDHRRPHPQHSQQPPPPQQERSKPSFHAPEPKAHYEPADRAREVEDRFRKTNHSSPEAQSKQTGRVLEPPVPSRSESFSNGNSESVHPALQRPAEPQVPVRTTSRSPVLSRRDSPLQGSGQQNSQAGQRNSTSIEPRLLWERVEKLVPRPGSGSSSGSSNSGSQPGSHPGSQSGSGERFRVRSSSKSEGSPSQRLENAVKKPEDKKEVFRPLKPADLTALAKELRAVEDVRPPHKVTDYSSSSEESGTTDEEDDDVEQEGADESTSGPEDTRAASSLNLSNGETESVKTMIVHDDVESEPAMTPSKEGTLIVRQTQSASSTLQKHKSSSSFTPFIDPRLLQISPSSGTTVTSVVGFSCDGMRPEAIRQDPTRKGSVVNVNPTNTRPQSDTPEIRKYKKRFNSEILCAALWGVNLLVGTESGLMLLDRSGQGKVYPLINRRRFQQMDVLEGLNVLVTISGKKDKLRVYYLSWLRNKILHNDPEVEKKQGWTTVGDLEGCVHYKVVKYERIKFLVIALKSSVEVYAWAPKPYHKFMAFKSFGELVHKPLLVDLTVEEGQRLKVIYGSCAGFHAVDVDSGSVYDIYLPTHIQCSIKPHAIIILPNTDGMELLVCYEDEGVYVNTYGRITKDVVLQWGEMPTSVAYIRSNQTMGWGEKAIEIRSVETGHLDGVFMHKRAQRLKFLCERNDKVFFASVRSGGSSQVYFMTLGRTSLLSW

| SMILES | inhibition [1] | inhibition [2] | inhibition [3] | inhibition [4] | inhibition [5] | inhibition [6] | inhibition [7] | inhibition [8] | inhibition [9] | inhibition [10] | inhibition [11] | inhibition [12] | inhibition [13] | inhibition [14] | inhibition [15] | inhibition [16] | inhibition [17] | inhibition [18] | inhibition [19] | inhibition [20] |
| --- | --- | --- | --- | --- | --- | --- | --- | --- | --- | --- | --- | --- | --- | --- | --- | --- | --- | --- | --- | --- |
| Fc1ccc(-c2nc3n(c2-c2ccncc2)CCS3)cc1 | 18.3% | 5.23% | 5.11% | 6.96% | 14% | 3.57% | 4.41% | 3.46% | 3.73% | -1.69% | -1.08% | 6.15% | 8.39% | 3.06% | 1.6% | 4.5% | 4.49% | -6.84% | -7.5% | 9.34% |
| Cc1ccc(C(=O)NC(C)C)cc1-c1ccc(C(=O)NCC2CC2)cc1 | 1.81% | -2.99% | -1.83% | -3.61% | -1.09% | -3.24% | -3.63% | -4.19% | -4.98% | 2.16% | 1.12% | -1.5% | -0.84% | -1.39% | -3.39% | -3.81% | -3.2% | -4.56% | -2.22% |  |
| NS(=O)(=O)c1ccc(N/N=C2\C(=O)Nc3ccc(-c4cnco4)cc32)cc1 | 77.6% | 2.18% | 5.31% | 51.6% | 75.8% | 43.8% | 76.8% | 33.4% | 73.2% | 0.61% | 11.1% | 2.52% | 3.12% | 0.33% | 0.86% | 1.7% | 2.52% | 0.27% | -0.09% |  |
| c1ccc(-c2n[nH]cc2-c2ccnc(-c3ccc(OCCN4CCOCC4)cc3)c2)nc1 | 77.5% | -0.91% | -0.3% | 20.2% | 69.2% | 1.73% | 2.13% | 2.06% | 0.12% | 5.82% | 2.93% | -0.81% | 5.57% | 1.69% | 0.57% | 3.54% | 3.78% | -6.65% | 4.04% | 7.57% |
| CCc1ccc(Oc2nccc(-c3c(-c4ccc(F)cc4)ncn3C3CCNCC3)n2)cc1 | 11.4% | 3.92% | 8.98% | 4.83% | 12.1% | 3.84% | 5.43% | 5.44% | 5.88% | 0.4% | 2.83% | 4.48% | 10.2% | 1.26% | 2.44% | 4.22% | 5.69% | 6.56% | 9.57% | -5.49% |
| Cc1ccc(NC(=O)c2ccoc2)cc1-c1ccc(C(=O)NCC2CC2)cc1 | 1.38% | 2.89% | 2.27% | 2.91% | 1.4% | 4.29% | 2.08% | 4.78% | 4.5% | -1.09% | -2.75% | 3.52% | 4.54% | 0.23% | -1.68% | 2.22% | 1.14% | -1.43% | 2.58% | -5.33% |
| COc1ccc2ncn(-c3cc(O[C@H](C)c4ccccc4Cl)c(C(N)=O)s3)c2c1 | 5.82% | 2.51% | 2.76% | 5.84% | 5.42% | 3.89% | 13% | 6.32% | 13.2% | -2.67% | -5.03% | 3.16% | 7.26% | 1.84% | 1.19% | 5.49% | 6.75% | 1.71% | 3.63% | -3.39% |
| O=C(Nc1ccc(Oc2ccc3[nH]c(NC(=O)c4ccccc4)nc3c2)cc1)Nc1cc(C(F)(F)F)ccc1F | 5.89% | 2.91% | 2.61% | 3.26% | 4.54% | 5.74% | 10.6% | 5.74% | 8.42% | 0.36% | -0.48% | 5.49% | 5.94% | 2.09% | 2.3% | 2.23% | 2.99% | 3.8% | 4.86% |  |
| O=C(Nc1n[nH]c2nc(-c3ccco3)ccc12)C1CC1 | 32.1% | -0.04% | 0.75% | 3.07% | 18.1% | 1.17% | 1.95% | 0% | -0.23% | 0.08% | 1.1% | 0.35% | 1.74% | 0.42% | -0.03% | 0.51% | 0.64% | 5.55% | 3.74% | 6.27% |
| c1ccc(Oc2ccc(Nc3ncc(-c4ccccc4)o3)cc2)cc1 | 6.86% | 0.88% | 1.76% | 3.49% | 7.84% | 1.03% | 1.83% | 0.33% | 0.37% | -1.17% | 0.79% | -1.14% | 6.59% | 0.5% | -0.36% | 0.64% | 0.63% | -0.61% | 2.2% | -2.49% |
| CNC(=O)c1cncc(/C=C/c2c(C)cccc2C)c1 | 7.57% | -0.07% | 0.41% | 1.75% | 3.59% | 2.23% | 3.51% | 2.27% | 2.73% | 0.91% | 2.22% | 0.04% | 3.72% | 1.52% | -0.05% | -0.14% | 0.85% | 7.14% | 2.41% |  |
| Cc1ccc(C(=O)NC2CCC2)cc1-c1ccc(C(=O)NCC2CC2)cc1 | 3.8% | 2.81% | 2.71% | 5.5% | 4.67% | 3.29% | 1.77% | 1.04% | 1.53% | -3.48% | -4.44% | 6.1% | 8.35% | 2.22% | 2.3% | 3.41% | 3.03% | -0.72% | -2.79% | 3.05% |
| COc1cc2ncn(-c3cc(OCCc4ccccc4)c(C(N)=O)s3)c2cc1OC | 26.2% | 3.24% | 2.39% | 5.52% | 18.8% | 2.99% | 13.6% | 2.95% | 11% | -1.7% | -2.27% | -1.36% | 5.32% | 0.32% | -0.01% | 2.35% | 2.82% | -3.93% | -5.75% | 1.18% |
| Fc1ccc(-c2c(-c3ccncc3)nc3n2CCS3)cc1 | 10.8% | 3.75% | 4.29% | 4.97% | 9.56% | 1.09% | 2.38% | 1.69% | 3.46% | -0.47% | 1.66% | 6.15% | -0.03% | -0.52% | 0.49% | 2.55% | 3.16% | 1.47% | 3.62% | 1.52% |
